We go through 17 molecules from the antibiotic and cytotoxicity screens of Wong et al. (2023).

Structures are written as SMILES. The campaign covered roughly 39,000 compounds. About 3,300 (8.5%) were called active. This excerpt belongs to a sample that is enriched for actives.

The subject of this assay is HepG2. The assay is described as follows: cytotoxicity call (relative viability < 0.9). The note with it: 10 µM.
In the case of `Cc1cc(C)nc(C#N)n1`, the cytotoxicity call was “inactive”. For `COc1ccc(-c2cnc3c(c2)C(=O)N([C@H](C)CO)C[C@H](C)[C@H](CN(C)C(=O)C2CCOCC2)O3)cc1` the value was “inactive”; for `C[C@@H]1CCCCO[C@@H](CN(C)Cc2ccc3c(c2)OCO3)[C@@H](C)CN([C@@H](C)CO)C(=O)c2cc(NC(=O)Nc3ccccc3)ccc2O1`, “active”. Regarding `O=c1[nH][nH]c(=O)c(Cl)c1Cl`, the cytotoxicity call was “inactive”.

For `O=S(=O)(NCC[C@@H]1CC[C@@H](NS(=O)(=O)c2ccccc2Cl)[C@H](CO)O1)c1ccc(Cl)cc1`, the cytotoxicity call is “inactive”.

Regarding `C[C@@H]1CCCCO[C@H](CN(C)C(=O)Nc2ccc(F)cc2)[C@H](C)CN([C@@H](C)CO)C(=O)c2cc(NC(=O)CCC(F)(F)F)ccc2O1`, the cytotoxicity call was “inactive”. With `CC(C)NC(=O)Nc1cccc2c1O[C@H](CN(C)Cc1ccc(-c3ccccc3)cc1)[C@H](C)CN([C@H](C)CO)C2=O` the entry was “inactive”. For `O=C1NC(=O)C(c2cnc3ccccn23)=C1c1cn2c3c(cc(F)cc13)CN(C(=O)N1CCCCC1)CC2` the value was “active”; for `C[C@@H]1CN([C@H](C)CO)C(=O)c2cccc(NC(=O)Nc3ccc(C(F)(F)F)cc3)c2O[C@H]1CN(C)CC1CCCCC1`, “active”. For `C[C@@H]1CN([C@@H](C)CO)C(=O)c2cccc(NC(=O)c3ccc(-c4nccs4)cc3)c2O[C@@H]1CN(C)Cc1ccc(-c2ccccc2)cc1` the value was “active”; for `Cc1cc(C)n(-c2nc3c(c(=O)n(CCN4CCOCC4)c(=O)n3C)n2C)n1`, “inactive”; for `CCc1c(C)[nH]c2ncnn2c1=O`, “inactive”.

With `COc1ccc(NC(=O)Nc2ccc3c(c2)C(=O)N([C@@H](C)CO)C[C@@H](C)[C@H](CN(C)S(C)(=O)=O)O3)cc1`, the cytotoxicity call is “inactive”. As for `CN1[C@@H]2c3ccc(-c4ccccc4)c(=O)n3C[C@H]1[C@H](CO)[C@H]2C(=O)NCCCN1CCOCC1`, the cytotoxicity call was “inactive”. With `O=C(NCCCN1CCOCC1)c1cccnc1` the entry was “inactive”; with `C[C@@H]1CN([C@H](C)CO)C(=O)c2c(c3ccccc3n2C)-c2ccccc2CO[C@@H]1CN(C)S(=O)(=O)c1cn(C)cn1`, “inactive”; with `C[C@@H]1CCCCO[C@@H](CN(C)C(=O)NC2CCCCC2)[C@H](C)CN([C@H](C)CO)C(=O)c2cc(NC(=O)Nc3ccc4c(c3)OCO4)ccc2O1`, “inactive”.
